About 3,300 (8.5%) of roughly 39,000 compounds were called active. Shown is part of a subset that was picked to be rich in actives.
Tested on: HepG2
Assay: cytotoxicity call (relative viability < 0.9)
Details: 10 µM

SMILES	cytotoxicity call
Cc1nc2c(cc1C(=O)NN)c(=O)n(C)c(=O)n2C	inactive
C[C@@H]1CN([C@H](C)CO)C(=O)c2cc(Br)cnc2O[C@@H]1CN(C)C(=O)Nc1ccc(F)cc1	inactive
C[C@@H]1CN([C@@H](C)CO)C(=O)c2cccc(N(C)C)c2O[C@@H]1CN(C)S(=O)(=O)c1ccc(Cl)cc1	inactive
C[C@@H]1CN([C@@H](C)CO)C(=O)c2c(c3ccccc3n2C)-c2ccccc2CO[C@@H]1CN(C)Cc1ccc(C(F)(F)F)cc1	inactive
COc1ccc([Si](C)(C)[C@H]2[C@H](CC(=O)N(CCO)Cc3ccccc3)O[C@@]3(C(=O)N(Cc4cccc(N5CCC5=O)c4)c4ccccc43)[C@@H]2C)cc1	inactive
C/C=C/c1ccc2c(c1)O[C@@H](CN(C)S(=O)(=O)c1ccccc1OC)[C@H](C)CN([C@@H](C)CO)S2(=O)=O	inactive
COc1ccc(S(=O)(=O)N[C@@H]2CC[C@@H](CC(=O)N3CCC(Cc4ccccc4)CC3)O[C@@H]2CO)cc1	inactive
Cc1c(C(=O)O)sc(=O)n1C	inactive
C[C@@H]1CN([C@H](C)CO)C(=O)Cc2cc(NC(=O)CCCCCC(=O)Nc3ccccc3N)ccc2O[C@H]1CN(C)Cc1ccc(C(F)(F)F)cc1	inactive
C[C@H]1CN([C@@H](C)CO)C(=O)c2cc(Br)cnc2O[C@@H]1CN(C)C(=O)Nc1ccc(F)cc1	inactive
COc1cc(C(C)=O)ccc1O	inactive
C[C@H](CO)N1C[C@H](C)[C@H](CN(C)C(=O)Nc2cccc3ccccc23)Oc2ncc(/C=C/c3ccccc3)cc2C1=O	inactive
CC(C)NC(=O)N[C@H]1C=C[C@H](CC(=O)NCCCN(C)C)O[C@H]1CO	inactive
C[C@H]1CN([C@@H](C)CO)C(=O)c2c(c3ccccc3n2C)-c2ccccc2CO[C@@H]1CN(C)Cc1ccc(O)cc1	inactive
C[C@@H]1CN([C@H](C)CO)C(=O)Cc2cc(NC(=O)C3CC3)ccc2O[C@@H]1CN(C)Cc1ccc(Oc2ccccc2)cc1	active
Cc1ccc(S(=O)(=O)c2c[nH]c(=O)[nH]2)cc1	inactive
C[C@@H]1CN([C@@H](C)CO)C(=O)Cc2cc(NC(=O)C3CCCCC3)ccc2O[C@H]1CN(C)Cc1ccc(Oc2ccccc2)cc1	inactive
O=C1[C@@H]2[C@H](C(=O)N1c1ccccc1)C13COC[C@H](c4ccccc4)N1C(=O)C2(C(=O)NCCc1c[nH]c2ccccc12)O3 (stereo partly drawn)	inactive
O=C(NC1Cc2ccccc2C1)[C@@H]1[C@@H](CO)[C@@H]2Cn3c(cccc3=O)[C@@H]2N1C(=O)c1cnccn1	inactive
COCC#Cc1cnc2c(c1)C(=O)N([C@@H](C)CO)C[C@@H](C)[C@H](CN(C)S(=O)(=O)c1cccc(OC)c1)O2	inactive

SMILES	cytotoxicity call
C[C@@H]1CCCCO[C@@H](CN(C)Cc2ccc(Cl)c(Cl)c2)[C@H](C)CN([C@@H](C)CO)C(=O)c2cc(NS(=O)(=O)c3ccccc3)ccc2O1	active
COc1ccc2c3c(n(c2c1)C)[C@H](CO)N(C[C@]13CCN(CC1)C(=O)Nc1cccc(c1)F)C(=O)CN1CCOCC1	inactive
CC(C)NC(=O)Nc1ccc2c(c1)C(=O)N(C)[C@@H]1CC[C@@H](CC(=O)NCc3ccc(F)cc3)O[C@@H]1CO2	inactive
C[C@H](CO)N1C[C@H](C)[C@@H](CN(C)C(=O)Nc2ccc(C(F)(F)F)cc2)OCCCC[C@H](C)Oc2ccc(NS(=O)(=O)c3ccccc3)cc2C1=O	inactive
CC[C@@H](O)C[C@H]1CC[C@H]([C@@H](C)C(=O)O[C@@H](C)C[C@H]2CC[C@H]([C@@H](C)C(=O)O[C@@H](C)C[C@H]3CC[C@H]([C@@H](C)C(=O)O[C@@H](C)C[C@H]4CC[C@H]([C@@H](C)C(=O)O)O4)O3)O2)O1	active
CCC(=O)Nc1ccc2c(c1)OC[C@H](C)N(C(=O)CN1CCOCC1)C[C@H](C)[C@@H](OC)CN(C)C2=O	inactive
C[C@@H]1CN([C@H](C)CO)S(=O)(=O)c2ccc(C#CC3(O)CCCC3)cc2O[C@H]1CN(C)C(=O)Nc1ccccc1	inactive
C[C@H](CO)N1C[C@H](C)[C@@H](CN(C)Cc2ccc3c(c2)OCO3)Oc2ccc(NC(=O)Nc3ccc(C(F)(F)F)cc3)cc2CC1=O	active
COc1ccc(S(=O)(=O)N(C)C[C@H]2Oc3ccc(NS(=O)(=O)c4ccccc4)cc3CC(=O)N([C@H](C)CO)C[C@H]2C)cc1	inactive
Cl.O=C(Nc1ccccc1)OCC(CN1CCCCC1)OC(=O)Nc1ccccc1 (stereo not drawn)	active
C[C@H](CO)N1C[C@H](C)[C@H](CN(C)Cc2ccc(Cl)c(Cl)c2)Oc2ccc(NC(=O)NC3CCCCC3)cc2CC1=O	inactive
COc1cc(C(=O)OCCN2CCN(CCOC(=O)c3cc(OC)c(OC)c(OC)c3)CC2)cc(OC)c1OC	inactive
COc1ccc(S(=O)(=O)Nc2ccc3c(c2)C(=O)N([C@@H](C)CO)C[C@@H](C)[C@H](CN(C)Cc2ccc(-c4ccccc4)cc2)O3)cc1	inactive
CNCCCC1c2ccccc2C=Cc2ccccc21.Cl	active
C[C@H](CO)N1C[C@H](C)[C@@H](CN(C)S(=O)(=O)c2ccc(-n3cccn3)cc2)OCc2cn(nn2)CCCC1=O	inactive
C[C@@H]1CN([C@@H](C)CO)C(=O)CCCn2nncc2CO[C@H]1CN(C)C(=O)Nc1ccc2c(c1)OCCO2	inactive
COc1ccc(S(=O)(=O)Nc2ccc3c(c2)C(=O)N([C@@H](C)CO)C[C@@H](C)[C@H](CN(C)C(=O)c2ccccc2)OCCCC[C@H](C)O3)cc1	inactive
C[C@H](CO)N1C[C@H](C)[C@@H](CN(C)C(=O)Nc2cccc3ccccc23)OCCCC[C@H](C)Oc2ccc(NC(=O)C3CCCCC3)cc2C1=O	inactive
CN1CCC(Nc2nc(Nc3ccc(Oc4ccccc4)cc3)c3c(O)ncc(Br)c3n2)CC1	active

From the antibiotic and cytotoxicity screens of Wong et al. (2023)
